Reference: ChEMBL document CHEMBL3433997, “St. Jude Leishmania screening dataset” (2016)
Where “and” joins values, the source holds several entries; their conditions need not be identical. Identical values can stand only once.

Molecular target: Solute carrier family 2, facilitated glucose transporter member 1 (Homo sapiens) (UniProt P11166)
Assay: ST_JUDE_LEISH: Cytotoxicity at 2uM final concentration against transgenic Leishmania Mexicana promastigotes LmGLUT1 that are glucose transport deficient and complemented with the human glucose transporter GLUT1. Activity is measured by DNA content using SYBR green in vitro
Format: functional

Chain of Solute carrier family 2, facilitated glucose transporter member 1 (Homo sapiens) (P11166 whole entry): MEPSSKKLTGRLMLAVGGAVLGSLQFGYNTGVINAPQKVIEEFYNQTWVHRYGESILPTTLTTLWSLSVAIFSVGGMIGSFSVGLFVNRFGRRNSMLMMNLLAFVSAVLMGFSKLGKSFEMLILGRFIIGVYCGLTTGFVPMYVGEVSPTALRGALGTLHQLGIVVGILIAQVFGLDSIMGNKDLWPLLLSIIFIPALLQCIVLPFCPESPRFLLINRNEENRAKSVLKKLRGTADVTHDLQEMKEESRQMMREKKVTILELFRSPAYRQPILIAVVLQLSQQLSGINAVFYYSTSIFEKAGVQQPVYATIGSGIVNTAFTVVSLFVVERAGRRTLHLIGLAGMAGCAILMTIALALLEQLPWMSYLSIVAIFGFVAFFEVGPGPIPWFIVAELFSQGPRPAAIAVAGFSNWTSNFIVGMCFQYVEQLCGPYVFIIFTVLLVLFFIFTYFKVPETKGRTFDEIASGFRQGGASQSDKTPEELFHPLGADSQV

Row | SMILES | inhibition
1 | O=C1Nc2cccc3c2C1(CCCCN1CCC(c2cc4ccncc4[nH]2)CC1)CCC3 (stereo not given) | -0.19% and 8.55%
2 | Cc1onc(-c2ccc(Cl)cc2)c1-c1ccnn1S(=O)(=O)c1ccc(Cl)cc1 | -0.16%
3 | O=C(Nc1ccc(F)cc1)NC1CCN(c2ccnc3cc(Cl)ccc23)CC1 | 3.63%
4 | CCCCc1ccccc1NS(=O)(=O)c1ccc(OC)c(N2CCNCC2)c1 | -0.96%
5 | Fc1ccc2[nH]c(-c3cccc(-c4ccc(CNCc5ccccc5)cc4)c3)nc2c1 | 7.37%
6 | O=C(Nc1cccc(C(F)(F)F)c1)c1cccc(S(=O)(=O)NC2CCN(CC3CCCCC3)C2)c1 (stereo not given) | 0.18%
7 | O=C1CC(C(=O)O)CC(=O)N1 | -3.7%
8 | CCNc1cc(C(=O)N[C@@H](Cc2ccc(F)c(F)c2)[C@H](O)CNCc2cccc(OC)c2)cc(N2CCCCS2(=O)=O)c1 | -0.26%
9 | CC(=O)Oc1c(C2C=CCCC2)c(OC(C)=O)c2ccccc2c1OC(C)=O (stereo not given) | 1.04%
10 | CN1CCCN(Cc2cccc(-c3cccc(NC(=O)c4ccc(C#N)cc4)c3)c2)CC1 | 11%
11 | Cc1ccc(NC(=O)c2ccc(NCCCN(C)Cc3ccccc3)c([N+](=O)[O-])c2)cc1F | 8.67%
12 | Nc1ncnc2occ(-c3ccc(NC(=O)Nc4cc(C(F)(F)F)ccc4F)cc3)c12 | 0.61%
13 | CC(C)C[C@@H](/C=N/N1CCNC1=O)NC(=O)[C@H](CC(C)C)NC(=O)c1ccc(OCCN2CCOCC2)cc1 | 0.84%
14 | Cc1cc(N2CCCC2)nc(Nc2ccc(NC(=O)COc3ccccc3)cc2)n1 | 6.11%
15 | CCCCN(CCCC)CC(O)c1cc(-c2ccc(Cl)cc2)nc2c(Cl)cc(Cl)cc12 (stereo not given) | 6.76%
16 | NC(=O)c1ccccc1OCC(=O)Nc1ccc(-c2cccc(-c3nc4cc(C(F)(F)F)ccc4[nH]3)c2)cc1 | 2.52%
17 | CN=C(S)NN=C(C)c1ccccn1 | 2.61%
18 | Cc1cc(-c2cccc(CNC3CCN(C)CC3)c2)ccc1S(=O)(=O)NCCN1CCCC1 | 0.26%
19 | CN1CCC(NCc2cccc(-c3nn(C)c4nc(NC5CCCC5)ncc34)c2)CC1 | 2.78%
20 | COc1ccccc1NC(=O)Nc1cccc(-c2ccc(-c3nc4cccc(C)c4[nH]3)s2)c1 | 3.95%

Row | SMILES | inhibition
21 | CCNc1cc(C(=O)N[C@@H](Cc2ccccc2)[C@H](O)CNC(C)(C)CCCC(C)C)cc(N2CCCC2=O)c1 | 2.43%
22 | O=C(NCCN1CCOCC1)c1csc(C2CCCN(C(=O)c3ccc(O)c(-c4cc(Cl)cc(Cl)c4)c3)C2)n1 (stereo not given) | 8.92%
23 | O=C1COC(c2ccccc2)(c2ccccc2)CN1CC1CCN(Cc2ccc(O)cc2Cl)C1 (stereo not given) | 3.1%
24 | CN1CCCN(c2ccnc3cc4c(cc23)N(C(=O)c2ccc(Cl)c(Cl)c2)CC4)CC1 | 0.8%
25 | COc1ccc(-c2cc(-c3nc4cc(CN)ccc4[nH]3)c(=O)n(C)c2)cc1OC | 0.63%
26 | COc1cccc(CNC(=O)c2cc(CNCc3ccccc3)ccc2-c2cccc(CNCc3ccc(-c4ccccc4)cc3)c2)c1 | 3.83%
27 | CN(Cc1ccc(-c2ccc(C(F)(F)F)cc2)cc1)C(=O)Cn1c(CCc2cccc(F)c2F)cc(=O)c2ccc(OCCCN3CCCCC3)cc21 | 1.01%
28 | O=C(O)c1cccnc1Sc1ccc(Cl)cc1 | -0.75%
29 | Cc1ccccc1C1CCN(C2CCC(NC(=O)c3ccc(-c4cccs4)s3)CC2)CC1 (stereo not given) | 2.14%
30 | CCCCCCCCNc1c2ccc(Cl)cc2nc2ccc(OC)cc12 | 7.33%
31 | Cc1cc(Cl)c(S(=O)(=O)NC2CCCC2)cc1OCC(=O)NC1CCCCC1 | 3.49%
32 | O=C(/C=C/c1cccc(C(F)(F)F)c1)NCCCCCN1CCC(c2c[nH]c3ccccc23)CC1 | 4.06%
33 | O=C(Nc1ccccc1N1CCOCC1)c1ncoc1-c1ccccc1C(F)(F)F | 3.99%
34 | FC(F)(F)c1cc(Nc2ncnc3ccc(Br)cc23)ccc1OCc1ccccc1 | 6.39%
35 | CC(NCCC1CCC(NC(=O)N[C@H](C)C(O)(c2ccccc2)c2ccccc2)CC1)c1cccc2ccccc12 (stereo not given in full) | 16.8%
36 | O=C(NCCN1CCCC1)c1cccc(-c2ccc(-c3nc4cc(F)ccc4[nH]3)s2)c1 | 2.21%
37 | Nc1cccc(CNCc2ccc(-c3ccc(-c4nc5cc(C(F)(F)F)ccc5[nH]4)s3)cc2)c1 | 2.29%
38 | O=C(O)C[C@H](NC(=O)[C@@H]1CCCN1C(=O)c1cccc(-c2ccc(Cl)c(Cl)c2)c1)C(=O)O | 1.31%
39 | CCc1ccc(NC(=O)c2cccc(CN3CCCN(Cc4cccc(O)c4)CC3)c2)cc1 | 3.9%
40 | Cc1n[nH]c(C)c1C1CCN(CC2CCC(NC(=O)/C=C/c3ccc(Cl)c(Cl)c3)CC2)CC1 (stereo not given) | 4.43%

Molecular target: Hexose transporter 1 (Plasmodium falciparum) (UniProt O97467)
Assay: ST_JUDE_LEISH: Cytotoxicity at 2uM final concentration against transgenic Leishmania Mexicana promastigotes LmPfHT that are glucose transport deficient and complemented with the Plasmodium falciparum hexose transporter. Activity is measured by DNA content using SYBR green in vitro
Format: functional

Row | SMILES | inhibition
41 | O=C1Nc2cccc3c2C1(CCCCN1CCC(c2cc4ccncc4[nH]2)CC1)CCC3 (stereo not given) | 0.01% and 8.94%
42 | Cc1onc(-c2ccc(Cl)cc2)c1-c1ccnn1S(=O)(=O)c1ccc(Cl)cc1 | 4.29%
43 | O=C(Nc1ccc(F)cc1)NC1CCN(c2ccnc3cc(Cl)ccc23)CC1 | 3.1%
44 | CCCCc1ccccc1NS(=O)(=O)c1ccc(OC)c(N2CCNCC2)c1 | -3.65%
45 | Fc1ccc2[nH]c(-c3cccc(-c4ccc(CNCc5ccccc5)cc4)c3)nc2c1 | 9.95%
46 | O=C(Nc1cccc(C(F)(F)F)c1)c1cccc(S(=O)(=O)NC2CCN(CC3CCCCC3)C2)c1 (stereo not given) | -0.46%
47 | O=C1CC(C(=O)O)CC(=O)N1 | -2.75%
48 | CCNc1cc(C(=O)N[C@@H](Cc2ccc(F)c(F)c2)[C@H](O)CNCc2cccc(OC)c2)cc(N2CCCCS2(=O)=O)c1 | 0.17%
49 | CC(=O)Oc1c(C2C=CCCC2)c(OC(C)=O)c2ccccc2c1OC(C)=O (stereo not given) | 3.27%
50 | CN1CCCN(Cc2cccc(-c3cccc(NC(=O)c4ccc(C#N)cc4)c3)c2)CC1 | 7.28%
51 | Cc1ccc(NC(=O)c2ccc(NCCCN(C)Cc3ccccc3)c([N+](=O)[O-])c2)cc1F | 3.73%
52 | Nc1ncnc2occ(-c3ccc(NC(=O)Nc4cc(C(F)(F)F)ccc4F)cc3)c12 | 2.93%
53 | CC(C)C[C@@H](/C=N/N1CCNC1=O)NC(=O)[C@H](CC(C)C)NC(=O)c1ccc(OCCN2CCOCC2)cc1 | 6.5%
54 | Cc1cc(N2CCCC2)nc(Nc2ccc(NC(=O)COc3ccccc3)cc2)n1 | 6.84%
55 | CCCCN(CCCC)CC(O)c1cc(-c2ccc(Cl)cc2)nc2c(Cl)cc(Cl)cc12 (stereo not given) | 7.36%
56 | NC(=O)c1ccccc1OCC(=O)Nc1ccc(-c2cccc(-c3nc4cc(C(F)(F)F)ccc4[nH]3)c2)cc1 | -0.46%
57 | CN=C(S)NN=C(C)c1ccccn1 | -4.43%
58 | Cc1cc(-c2cccc(CNC3CCN(C)CC3)c2)ccc1S(=O)(=O)NCCN1CCCC1 | 0.15%
59 | CN1CCC(NCc2cccc(-c3nn(C)c4nc(NC5CCCC5)ncc34)c2)CC1 | 1.84%
60 | COc1ccccc1NC(=O)Nc1cccc(-c2ccc(-c3nc4cccc(C)c4[nH]3)s2)c1 | 6.34%

Row | SMILES | inhibition
61 | CCNc1cc(C(=O)N[C@@H](Cc2ccccc2)[C@H](O)CNC(C)(C)CCCC(C)C)cc(N2CCCC2=O)c1 | 1.71%
62 | O=C(NCCN1CCOCC1)c1csc(C2CCCN(C(=O)c3ccc(O)c(-c4cc(Cl)cc(Cl)c4)c3)C2)n1 (stereo not given) | 1.79%
63 | O=C1COC(c2ccccc2)(c2ccccc2)CN1CC1CCN(Cc2ccc(O)cc2Cl)C1 (stereo not given) | 1.71%
64 | CN1CCCN(c2ccnc3cc4c(cc23)N(C(=O)c2ccc(Cl)c(Cl)c2)CC4)CC1 | 1.89%
65 | COc1ccc(-c2cc(-c3nc4cc(CN)ccc4[nH]3)c(=O)n(C)c2)cc1OC | 0.83%
66 | COc1cccc(CNC(=O)c2cc(CNCc3ccccc3)ccc2-c2cccc(CNCc3ccc(-c4ccccc4)cc3)c2)c1 | 4.88%
67 | CN(Cc1ccc(-c2ccc(C(F)(F)F)cc2)cc1)C(=O)Cn1c(CCc2cccc(F)c2F)cc(=O)c2ccc(OCCCN3CCCCC3)cc21 | 0.66%
68 | O=C(O)c1cccnc1Sc1ccc(Cl)cc1 | -0.76%
69 | Cc1ccccc1C1CCN(C2CCC(NC(=O)c3ccc(-c4cccs4)s3)CC2)CC1 (stereo not given) | 1.24%
70 | CCCCCCCCNc1c2ccc(Cl)cc2nc2ccc(OC)cc12 | 7.51%
71 | Cc1cc(Cl)c(S(=O)(=O)NC2CCCC2)cc1OCC(=O)NC1CCCCC1 | 2.41%
72 | O=C(/C=C/c1cccc(C(F)(F)F)c1)NCCCCCN1CCC(c2c[nH]c3ccccc23)CC1 | 3.58%
73 | O=C(Nc1ccccc1N1CCOCC1)c1ncoc1-c1ccccc1C(F)(F)F | 2.36%
74 | FC(F)(F)c1cc(Nc2ncnc3ccc(Br)cc23)ccc1OCc1ccccc1 | 3.97%
75 | CC(NCCC1CCC(NC(=O)N[C@H](C)C(O)(c2ccccc2)c2ccccc2)CC1)c1cccc2ccccc12 (stereo not given in full) | 16.2%
76 | O=C(NCCN1CCCC1)c1cccc(-c2ccc(-c3nc4cc(F)ccc4[nH]3)s2)c1 | 2.37%
77 | Nc1cccc(CNCc2ccc(-c3ccc(-c4nc5cc(C(F)(F)F)ccc5[nH]4)s3)cc2)c1 | 1.24%
78 | O=C(O)C[C@H](NC(=O)[C@@H]1CCCN1C(=O)c1cccc(-c2ccc(Cl)c(Cl)c2)c1)C(=O)O | 0.14%
79 | CCc1ccc(NC(=O)c2cccc(CN3CCCN(Cc4cccc(O)c4)CC3)c2)cc1 | 3.08%
80 | Cc1n[nH]c(C)c1C1CCN(CC2CCC(NC(=O)/C=C/c3ccc(Cl)c(Cl)c3)CC2)CC1 (stereo not given) | 4.25%
